Assay outcomes deposited in PubChem BioAssay by several laboratories.
BAP1 block = human BAP1 deubiquitinase inhibition; calls only at 20 µM; recombinant BAP1, Ub-AMC hydrolysis fluorescence kinetic; active compounds read low; 72,000 tested, 0.48% active; Q92560; AID 436;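 active = activity remaining at or below 50% of control, provided the compound also passes the data quality filters; inactive = the rest, including low values that fail the filters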;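 also: 100% = DMSO wells rate and 0% = substrate alone blank rate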
DUSP1 inh = inhibitors of human MKP-1 phosphatase; P28562; recombinant MKP-1, OMFP hydrolysis fluorescence; 65,000 tested, 0.15% active; inhibition, %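 (compounds tested at a single concentration somewhere between 10 and 100 µM)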;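 active = inhibition above about 50%, limit read from the data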;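 also: 0% = DMSO max control wells and 100% = wells with enzyme stopped by NaOH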
HePTP inhibitor = human HePTP phosphatase inhibition; inhibition, % at 20 µM; recombinant HePTP phosphatase activity, OD absorbance; 110,000 tested, 0.64% active; AID 521; in the data active = inhibition above about 50%;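 also: plate controls were vehicle for no effect and reference inhibitor for full effect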
Target sequence (P35236 whole entry, looked up): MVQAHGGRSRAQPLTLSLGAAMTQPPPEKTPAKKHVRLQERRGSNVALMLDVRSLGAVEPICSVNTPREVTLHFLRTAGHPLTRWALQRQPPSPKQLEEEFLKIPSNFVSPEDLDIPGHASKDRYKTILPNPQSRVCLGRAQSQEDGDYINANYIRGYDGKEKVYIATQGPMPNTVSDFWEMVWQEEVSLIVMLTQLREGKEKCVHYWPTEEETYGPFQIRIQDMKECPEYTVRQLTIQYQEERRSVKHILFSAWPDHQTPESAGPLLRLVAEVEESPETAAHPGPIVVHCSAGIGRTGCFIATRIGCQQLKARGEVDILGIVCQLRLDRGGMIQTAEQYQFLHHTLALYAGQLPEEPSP
Cdc25B inh = human M-phase inducer phosphatase 2 inhibition. recombinant Cdc25B, OMFP fluorescence Ex485/Em525. inhibition, %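 (compounds tested at 10 µM final in the well)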. 65,000 tested, 0.1% active; in the data active = inhibition above about 50%
Hsp90 inh = displaces geldanamycin probe from tumor Hsp90 | inhibition, % at 30 µM | 64,000 tested, 0.35% active | P07900 | NCI-N417 lysate Hsp90, Cy3B-geldanamycin FP displacement;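 active = inhibition above 50%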;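 also: 0% = tracer plus lysate wells and 100% = tracer alone without lysate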
BAP1 inh conf = confirmation of human BAP1 enzyme inhibitors. shares compounds with BAP1 block. purified BAP1, Ub-ethyl ester hydrolysis, HPLC; active compounds read low. % of control activity, % at 20 µM. 310 tested, 8% active;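 active = percent of control activity at or below 60%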
Active calls of the source: *. Hits are enriched below; roughly 1.1% of the tested compounds scored in any of these assays.

O=C(O)c1ccc2c(c1)C(=O)N(c1ccc(Sc3ccc([N+](=O)[O-])cc3)cc1)C2=O was read as BAP1 block inactive.
`CCOc1ccccc1OCCn1nnc2ccccc21` gave BAP1 block active, DUSP1 inh 8, HePTP inhibitor 7, Cdc25B inh 0, Hsp90 inh 1 and BAP1 inh conf 105.
CCOC(=O)c1nnn(-c2nonc2N)c1COc1cc(C)c(Cl)c(C)c1 was read as BAP1 block active, DUSP1 inh 9, HePTP inhibitor -1, Cdc25B inh -18, Hsp90 inh 2 and BAP1 inh conf 106.
O=C1NC(=O)N(c2ccccc2)C(=O)/C1=C\c1ccc(-c2cccc(C(=O)O)c2)o1 was read as HePTP inhibitor 16.
For COc1ccc(/C=C/C(=O)c2ccc(S(=O)(=O)NCc3cccnc3)cc2)cc1 the results were HePTP inhibitor 1.
Cc1cccc(C(=O)Nc2ccc3nn(-c4ccc(F)cc4)nc3c2)c1 was read as HePTP inhibitor -11.
`O=C(Cn1cnc2sc(-c3ccccc3)cc2c1=O)NCc1ccco1` gave BAP1 block active, DUSP1 inh 19, HePTP inhibitor 18, Cdc25B inh -7, Hsp90 inh -8 and BAP1 inh conf 126.
For CC1CCC/C(=C\Nc2ccc(O)cc2)C1=O (stereo unspecified) the results were BAP1 block active, DUSP1 inh -9, HePTP inhibitor -3, Cdc25B inh 3, Hsp90 inh -3 and BAP1 inh conf 91.
`CC1(C)Cc2c(C#N)c(SCc3ccccc3)nc(N3CCOCC3)c2CO1` gave BAP1 block active, DUSP1 inh 9, HePTP inhibitor 3, Cdc25B inh -11, Hsp90 inh -1 and BAP1 inh conf 121.
For CCc1nc2c(cnn2-c2ccc(Cl)cc2)c(=O)n1-c1ccc(OC)cc1 the results were BAP1 block active, DUSP1 inh 4, HePTP inhibitor 11, Cdc25B inh 6, Hsp90 inh 0 and BAP1 inh conf 89.
COc1cccc(CN(Cc2ccco2)C(c2ccc(F)cc2)c2nnnn2C(C)(C)C)c1 (stereo unspecified) was read as BAP1 block active, DUSP1 inh -10, HePTP inhibitor 7, Cdc25B inh -12, Hsp90 inh -5 and BAP1 inh conf 71.
C/C(=N\N=C1\NC(=O)C(CC(=O)Nc2ccc(Cl)c(Cl)c2)S1)c1ccc(Cl)cc1 (stereo unspecified) was read as HePTP inhibitor -14.
CC(=O)Nc1ccc(S(=O)(=O)NNc2ccccc2)cc1 was read as HePTP inhibitor -6.
Screening Cc1ccc(Cl)cc1NC(=O)c1c(-c2c(Cl)cccc2Cl)noc1C returned HePTP inhibitor 0.
For CC(=O)C1=C(C)NC(SCC(=O)c2cc(Cl)ccc2Cl)=C(C#N)C1c1ccco1 (stereo unspecified) the results were BAP1 block active, DUSP1 inh 15, HePTP inhibitor 7, Cdc25B inh 6, Hsp90 inh -11 and BAP1 inh conf 96.
For CCCCn1c(SCc2c(C)noc2C)nc2cc(S(N)(=O)=O)ccc21 the results were BAP1 block inactive, DUSP1 inh -1, HePTP inhibitor 3, Cdc25B inh -2 and Hsp90 inh -4.
For Cc1ccc(N2C(=O)[C@@H]3[C@H](C2=O)C2c4ccccc4C=CN2[C@@H]3C(=O)c2ccco2)cc1 (stereo partly specified) the results were BAP1 block inactive, DUSP1 inh 2, HePTP inhibitor -2, Cdc25B inh 10 and Hsp90 inh -23.
CC(C)CC(=O)Nc1ccc(I)cc1C(=O)O was read as HePTP inhibitor 7.
N#C/C(=C\c1ccc[nH]1)Sc1nc2ccccc2s1 was read as BAP1 block active, DUSP1 inh 5, HePTP inhibitor 8, Cdc25B inh -5, Hsp90 inh -4 and BAP1 inh conf 86.
Screening O=C(CCc1ccccc1)Nc1ccccc1Br returned HePTP inhibitor -10.
`CCOC(=O)C(C(C)=O)c1c(Br)c(O)c(O)c2c(C(=O)c3ccc(C)cc3)coc12` (stereo unspecified) gave BAP1 block active, DUSP1 inh -5, HePTP inhibitor 10, Cdc25B inh 14, Hsp90 inh -1 and BAP1 inh conf 68.
Screening Cc1nn(-c2ccccc2)c(C)c1C(=O)OCC(=O)c1c(N)n(CC(C)C)c(=O)n(C)c1=O returned BAP1 block inactive, DUSP1 inh 35, HePTP inhibitor 8, Cdc25B inh -9 and Hsp90 inh -7.
Screening Cc1ccc(SCc2c(C#N)c3ccccc3n2C)cc1 returned BAP1 block inactive, DUSP1 inh 17, HePTP inhibitor 9, Cdc25B inh 7 and Hsp90 inh -3.
`c1ccc(CSc2nnc(NC3=NCCCCC3)s2)cc1` gave BAP1 block inactive, DUSP1 inh -23, HePTP inhibitor 7, Cdc25B inh 2 and Hsp90 inh -5.
Screening Cc1ccc(-c2cc(C(=O)OCC(=O)Nc3cc(C)on3)c3ccccc3n2)c(C)c1 returned BAP1 block active, DUSP1 inh 4, HePTP inhibitor 8, Cdc25B inh 4, Hsp90 inh 0 and BAP1 inh conf 90.
`Cc1cc(N2C(=O)NC(=O)/C(=C\c3ccc(N(C)C)o3)C2=O)ccc1Br` gave HePTP inhibitor -8.
`Cc1ccc(-c2nnn(CC(=O)Nc3ccc(S(=O)(=O)N4CCC(C)CC4)cc3)n2)cc1` gave BAP1 block active, DUSP1 inh -12, HePTP inhibitor 11, Cdc25B inh 6, Hsp90 inh -1 and BAP1 inh conf 73.
Screening CC(C)c1cc(Nc2cccc(O)c2)cc(C(C)C)c1O returned BAP1 block active, DUSP1 inh 23, HePTP inhibitor 5, Cdc25B inh 8, Hsp90 inh 72* and BAP1 inh conf 82.
O=C(c1ccc(Cl)c(Cl)c1)N1CCN(c2ccccc2)CC1 was read as HePTP inhibitor 4.
For O=C1NN(c2ccc(F)c(Cl)c2)C(=O)/C1=C\c1ccc(-c2cccc(C(=O)O)c2)o1 the results were HePTP inhibitor 30.
For O=C(c1ccco1)[C@@H]1[C@@H]2C(=O)N(c3ccccc3)C(=O)[C@@H]2C2c3ccccc3C=CN21 (stereo partly specified) the results were BAP1 block active, DUSP1 inh 30, HePTP inhibitor -4, Cdc25B inh 7, Hsp90 inh -7 and BAP1 inh conf inconclusive.
COc1ccccc1CN(Cc1cc2c(C)ccc(C)c2[nH]c1=O)Cc1nnnn1Cc1ccco1 was read as BAP1 block active, DUSP1 inh 22, HePTP inhibitor 0, Cdc25B inh -17, Hsp90 inh -6 and BAP1 inh conf 94.
For O=C(O)CCc1ccc(-c2ccccc2)n1-c1cccc(O)c1 the results were BAP1 block active, DUSP1 inh 37, Cdc25B inh 10, Hsp90 inh -4 and BAP1 inh conf 143.
